{
  "source": "PubChem BioAssay (NCATS)",
  "note": "A number with no mark means an inactive call. No rule for the calls is given here. Potency is read from the fitted curve at half-maximal effect.",
  "data": [
    {"system": "HIV-1 nucleocapsid protein NCp7 (binding to TG oligonucleotide)", "assay": "HIV Nucleocapsid (AID 346);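 also: potency is for inhibitors that block NC binding and lower polarization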", "details": "HIV-1 NC / fluorescein-TGTGTGTG probe, fluorescence polarization", "how_it_was_run": "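10 nM TG4xF probe with 100 nM nucleocapsid protein in high-salt Hepes pH 7.5 (250mM NaCl) containing 1uM ZnCl2 and reducing agents. Compound inhibition of binding was read as fluorescein polarization after 1 hr at room temperature.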", "units": {"Potency": "µM"}, "values": [
      {"smiles": "CN1CCN(c2ncc3nc(-c4cc(F)cc(F)c4)c(=O)n(CCC#N)c3n2)CC1", "Potency": "> 20"},
      {"smiles": "CN1CCN(c2ncc3nc(-c4cc(F)cc(F)c4)c(=O)n(-c4ccccc4)c3n2)CC1", "Potency": "> 20"},
      {"smiles": "CN(C)c1ccc(-c2cncnc2N(C)Cc2ccco2)cc1", "Potency": "> 20"},
      {"smiles": "CN(C)c1ncc2nc(-c3ccccc3)c(=O)n(CCc3ccccc3)c2n1", "Potency": "> 20"},
      {"smiles": "CN(Cc1ccco1)c1nc(-c2ccc3c(c2)OCO3)nc2ccccc12", "Potency": "> 20"},
      {"smiles": "COc1ccccc1-c1cc(Nc2ccn[nH]2)ncn1", "Potency": "> 20"},
      {"smiles": "COc1cccc(-c2ccc3ncnc(N(C)Cc4ccco4)c3c2)c1", "Potency": "> 20"},
      {"smiles": "Fc1ccc(Nc2nc(-c3cccnc3)nc3ccccc23)cc1", "Potency": "> 20"},
      {"smiles": "COCCn1c(=O)c(-c2cc(F)cc(F)c2)nc2cnc(Oc3ccc(OC)cc3)nc21", "Potency": "> 20"},
      {"smiles": "COc1cccc(-c2ccc3ncnc(NCCNC(C)=O)c3c2)c1", "Potency": "> 20"},
      {"smiles": "O=C(Nc1cccc(F)c1)N1CCCC2(CCN(C(=O)c3cc(C(F)(F)F)cc(C(F)(F)F)c3)CC2)C1", "Potency": "> 20"},
      {"smiles": "CS(=O)(=O)N1CCC2(CC1)CN(C(=O)Nc1ccccc1)C2", "Potency": "> 20"},
      {"smiles": "COc1cccc(Nc2ncc3nc(-c4cccs4)c(=O)n(CCC#N)c3n2)c1", "Potency": "> 20"},
      {"smiles": "COc1ccc(-n2c(=O)c(C)nc3cnc(Nc4ccccc4)nc32)cc1", "Potency": "> 20"},
      {"smiles": "c1cncc(-c2nc(-n3ccnc3)c3ccccc3n2)c1", "Potency": "> 20"}
    ]}
  ]
}
